The test system of assay [1] is PRMT1 (protein arginine N-methyltransferase 1). In words: PRMT1 binders on small-molecule microarrays, primary screen, biochemical, small-molecule microarray, 635 nm fluorescence (AID 1088).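 Also: binding of Prmt1 protein to compounds spotted on small-molecule microarray slides.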 Particulars: small-molecule microarray binding, higher = more signal.
Assay [2] in a line: yeast growth modulation, basal conditions, primary screen, YJM789 clinical isolate, OD600, 24 h (AID 1089).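 Also: growth of clinical yeast isolate S. cerevisiae YJM 789 seeded 1000 cells per well; test concentration not given here.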 Particulars: S. cerevisiae YJM789 growth, higher = more signal, called active from +8 up or from −8 down.
Assay [3] can be described thus: fission yeast growth modulation, primary screen, strain 972, OD600, 24 h, no modulator (AID 1090).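 Also: basal condition with compound alone and no growth modifier present; test concentration not given here.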 The conditions noted are these: S. pombe 972 growth, higher = more signal, called active from +8 up or from −8 down.
A short description of assay [4]: S. cerevisiae growth modulation with rapamycin, primary screen, strain BY4716, OD600, 96 h (AID 1091). Also: test concentration not given here. Particulars: higher = more signal, called active from +8 up or from −8 down.
For assay [5], the target named is Torsin-1A-interacting protein 2 (Homo sapiens) (UniProt Q8NFQ8). Nature of the assay: LULL1 binders on small-molecule microarray, primary screen, cell lysate, human LULL1 lysate, 635/667 nm fluorescence (AID 1092).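 Also: probe is lysate of COS7 cells overexpressing human LULL1; score merges per-feature 667 nm fluorescence with signal-to-noise.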 Particulars: hLULL1 lysate binding, 635 nm fluorescence, higher = more signal.
Sequence of Torsin-1A-interacting protein 2 (Homo sapiens) (Q8NFQ8 whole entry, looked up): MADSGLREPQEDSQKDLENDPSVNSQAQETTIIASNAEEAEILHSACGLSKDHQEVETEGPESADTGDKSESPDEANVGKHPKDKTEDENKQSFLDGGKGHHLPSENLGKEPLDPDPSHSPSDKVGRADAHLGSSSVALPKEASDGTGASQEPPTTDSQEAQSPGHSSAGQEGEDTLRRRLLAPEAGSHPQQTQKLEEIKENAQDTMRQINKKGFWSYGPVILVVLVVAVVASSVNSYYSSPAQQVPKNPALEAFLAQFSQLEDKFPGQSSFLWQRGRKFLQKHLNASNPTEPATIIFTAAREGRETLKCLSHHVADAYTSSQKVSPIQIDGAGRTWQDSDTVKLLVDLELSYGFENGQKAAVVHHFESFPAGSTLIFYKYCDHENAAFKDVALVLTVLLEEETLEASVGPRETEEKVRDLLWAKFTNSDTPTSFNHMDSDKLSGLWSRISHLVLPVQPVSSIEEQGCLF
Assay [6] in a line: E. coli growth modulation, two-sided OD650, primary screen, E. coli filamentation project, strain DRC41, 24 h (AID 1093).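 Also: MC1000 strain lacking acrAB efflux and sulA so SOS filamentation is blocked; test concentration not given here.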 Particulars: OD650, 24 h, higher = more signal, called active from +8 up or from −8 down.
The nature of assay [7]: small-molecule microarray binders of probe aLefty2, primary screen, biochemical, biotinylated probe, 635/667 nm fluorescence (AID 1094).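 Also: score merges spot fluorescence near 667 nm with spot signal-to-noise ratio.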 Particulars: higher = more signal.
Assay [8] relates to Noggin (protein binding on small-molecule microarray). Nature of the assay: Noggin binders on small-molecule microarray, primary screen, biochemical, 635/667 nm fluorescence (AID 1095).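 Also: score merges 667 nm feature fluorescence with signal to noise over triplicate slides.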 Particulars: 635 nm fluorescence, higher = more signal.
The target of assay [9] is Neurogenic locus notch homolog protein 3 (Homo sapiens) (UniProt Q9UM47). In words: NOTCH3 binders on small-molecule microarray, primary screen, biochemical, 635/667 nm fluorescence (AID 1096). Particulars: NOTCH3 binding, 635 nm fluorescence, higher = more signal.
Sequence of Neurogenic locus notch homolog protein 3 (Homo sapiens) (Q9UM47 whole entry, looked up): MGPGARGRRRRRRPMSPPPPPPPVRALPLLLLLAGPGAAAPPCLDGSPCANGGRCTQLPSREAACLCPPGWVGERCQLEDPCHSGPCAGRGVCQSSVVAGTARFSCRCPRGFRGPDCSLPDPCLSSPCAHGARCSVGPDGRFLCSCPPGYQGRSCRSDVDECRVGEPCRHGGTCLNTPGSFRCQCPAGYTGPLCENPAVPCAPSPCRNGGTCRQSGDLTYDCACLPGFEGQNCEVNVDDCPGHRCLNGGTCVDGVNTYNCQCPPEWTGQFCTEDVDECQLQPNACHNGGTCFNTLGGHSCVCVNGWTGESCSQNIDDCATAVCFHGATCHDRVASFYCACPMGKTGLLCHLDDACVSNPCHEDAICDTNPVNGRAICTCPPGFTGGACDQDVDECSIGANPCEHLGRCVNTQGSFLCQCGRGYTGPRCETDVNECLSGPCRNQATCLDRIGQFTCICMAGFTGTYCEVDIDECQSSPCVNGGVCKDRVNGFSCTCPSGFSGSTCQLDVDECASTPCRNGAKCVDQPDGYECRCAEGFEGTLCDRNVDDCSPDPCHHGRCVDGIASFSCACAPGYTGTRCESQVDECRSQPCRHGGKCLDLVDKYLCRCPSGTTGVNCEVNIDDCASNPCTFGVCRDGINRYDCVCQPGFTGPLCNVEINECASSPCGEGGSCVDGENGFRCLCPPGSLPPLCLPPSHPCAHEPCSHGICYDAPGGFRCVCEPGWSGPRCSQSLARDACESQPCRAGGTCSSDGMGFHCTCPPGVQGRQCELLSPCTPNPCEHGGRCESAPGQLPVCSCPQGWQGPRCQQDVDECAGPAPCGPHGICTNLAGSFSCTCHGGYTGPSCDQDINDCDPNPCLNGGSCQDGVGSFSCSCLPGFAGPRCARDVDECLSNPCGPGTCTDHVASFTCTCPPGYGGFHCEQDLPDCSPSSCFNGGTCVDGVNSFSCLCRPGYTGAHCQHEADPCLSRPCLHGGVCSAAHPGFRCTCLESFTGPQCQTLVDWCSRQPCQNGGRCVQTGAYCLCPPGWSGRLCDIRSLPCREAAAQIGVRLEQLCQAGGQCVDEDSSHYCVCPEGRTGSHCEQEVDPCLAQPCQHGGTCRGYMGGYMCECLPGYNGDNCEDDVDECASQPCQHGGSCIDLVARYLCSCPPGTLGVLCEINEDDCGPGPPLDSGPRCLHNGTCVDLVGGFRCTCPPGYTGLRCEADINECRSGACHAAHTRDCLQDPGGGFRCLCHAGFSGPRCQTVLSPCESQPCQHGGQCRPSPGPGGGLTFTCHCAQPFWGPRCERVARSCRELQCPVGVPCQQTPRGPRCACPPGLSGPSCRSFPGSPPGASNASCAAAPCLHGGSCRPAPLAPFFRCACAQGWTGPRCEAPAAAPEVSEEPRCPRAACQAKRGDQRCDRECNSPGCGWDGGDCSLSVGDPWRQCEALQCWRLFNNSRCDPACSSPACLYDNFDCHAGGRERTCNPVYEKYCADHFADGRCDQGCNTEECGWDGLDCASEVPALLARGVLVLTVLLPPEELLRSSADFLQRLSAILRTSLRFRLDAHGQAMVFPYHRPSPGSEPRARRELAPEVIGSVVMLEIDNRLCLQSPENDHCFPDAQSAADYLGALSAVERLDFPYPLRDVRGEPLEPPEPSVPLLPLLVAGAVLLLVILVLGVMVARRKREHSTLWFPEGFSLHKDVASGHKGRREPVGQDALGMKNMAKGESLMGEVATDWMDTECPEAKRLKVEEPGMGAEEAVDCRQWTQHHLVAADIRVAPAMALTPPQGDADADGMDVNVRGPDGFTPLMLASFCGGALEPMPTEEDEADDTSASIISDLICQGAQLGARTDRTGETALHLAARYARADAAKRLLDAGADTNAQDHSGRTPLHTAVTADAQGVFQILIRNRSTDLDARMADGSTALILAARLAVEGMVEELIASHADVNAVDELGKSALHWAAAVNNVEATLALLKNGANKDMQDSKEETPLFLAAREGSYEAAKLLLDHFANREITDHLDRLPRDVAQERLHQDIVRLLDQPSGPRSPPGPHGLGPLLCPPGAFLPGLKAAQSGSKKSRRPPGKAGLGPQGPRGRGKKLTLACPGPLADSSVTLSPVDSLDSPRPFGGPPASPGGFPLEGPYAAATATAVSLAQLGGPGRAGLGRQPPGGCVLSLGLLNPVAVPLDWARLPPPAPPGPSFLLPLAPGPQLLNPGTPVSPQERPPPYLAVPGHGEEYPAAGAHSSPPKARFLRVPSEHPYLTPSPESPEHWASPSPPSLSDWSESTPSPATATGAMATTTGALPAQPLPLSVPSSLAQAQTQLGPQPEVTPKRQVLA
The nature of assay [10]: small-molecule microarray binders of probe aEGFR, primary screen, biochemical, biotinylated probe, 635/667 nm fluorescence (AID 1097).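 Also: probe is a biotinylated anti-EGFR antibody binding compounds printed on slides; score combines fluorescence near 667 nm and signal to noise of each spot.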 Particulars: higher = more signal.

Activity calls are given as the source filed them.

For the molecule `COc1ccc(NC(=O)O[C@H]2[C@H](OC(=O)c3cc4ccccc4[nH]3)[C@@H](OC(=O)c3cc4ccccc4[nH]3)[C@@H](OC)O[C@@H]2CO)cc1`, the composite z-score in [1] is 0.496; in [5], 1.54; in assay [7] it was -0.007; in assay [8] it was 0.21; in [9], 0.475; in [10], -0.0409. For the same molecule, the z-score in assay [2] is -1.68 (inactive); in [3], -0.519 (inactive); in [4] it was 0.611 (inactive); in assay [6], 0.593 (inactive).
Turning to `Cc1ccc(C2C3C(=O)CC4C(=O)N(c5ccccc5)C(=O)C4C3CN2S(=O)(=O)c2ccc(C)cc2)cc1` (stereo not given), the composite z-score stood at 1.32 in assay [1]; 2.93 in assay [5]; 0.571 in assay [7]; 0.0835 in assay [8]; 1.12 in assay [9]; 0.786 in [10]. Besides, the z-score in [2] was 0.799 (inactive); in assay [3], 0.499 (inactive); in assay [4] it was 1.45 (inactive); in assay [6] it was 0.0125 (inactive).
On to `C#CCN1[C@H](/C=C/C2CC2)[C@H](Cc2ccccc2)OC(=O)[C@@H]1Cc1ccccc1`, for which the composite z-score in [1] is 0.663; in [5], 0.613; in [7] it was -0.102; in assay [8] it was 0.792; in assay [9] it was 0.0922; in assay [10], -0.118. For the same molecule, the z-score was -0.651 (inactive) in assay [2], 0.241 (inactive) in [3], 0.79 (inactive) in [4] and -0.714 (inactive) in assay [6].
With `CCN(CC)c1ccc(N2CC=CC34O[C@@H]5/C=C\CCC(C)OC(=O)C5[C@H]3C(=O)N(CCCCCO)[C@@H]4C2=O)cc1` (stereo not given in full), the composite z-score is -0.895 in [1]; -1.3 in [5]; -0.283 in assay [7]; -0.663 in assay [8]; -0.134 in assay [9]; -0.238 in assay [10]. Moreover, the z-score in assay [2] was 0.026 (inactive); in assay [3], -1.42 (inactive); in assay [4] it was -0.399 (inactive); in assay [6], -0.374 (inactive).
`CC[C@@H]1C=C(C(=O)O)[C@H](c2ccc(C)cc2)N1S(=O)(=O)c1ccc(C)cc1`: the composite z-score in [1] was 0.805; in [5], 2.9; in assay [7] it was -0.0654; in [8] it was 0.634; in assay [9], 0.939; in [10] it was -0.0557. The z-score is -1.23 (inactive) in assay [2], 0.992 (inactive) in [3], -0.564 (inactive) in assay [4] and -0.552 (inactive) in assay [6].
Take `CCCC1(C(=O)OC)C=C2C(=C(c3ccccc3)C(=O)C2C)CN1` (stereo not given): the composite z-score was -0.406 in assay [1]; 1.64 in assay [5]; 0.248 in assay [7]; -0.533 in assay [8]; 0.0144 in assay [9]; 0.0384 in assay [10]. The z-score in assay [2] is 0.283 (inactive); in assay [3], 0.312 (inactive); in assay [4], 0.763 (inactive); in assay [6], -0.375 (inactive).
As to `Cc1ccc(S(=O)(=O)N2C[C@@H](C(=O)O)[C@H](Sc3ccccc3)C[C@H]2c2ccccc2)cc1`, the composite z-score in assay [1] was 1.55; in assay [5] it was 3.41; in [7], 0.237; in [8], 0.228; in assay [9] it was 0.988; in assay [10], 0.0478. In addition, the z-score in [2] was -0.552 (inactive); in [3], 0.972 (inactive); in [4] it was -0.727 (inactive); in assay [6] it was -0.385 (inactive).
Take `O=C1C[C@@](C(=O)NCc2ccccc2)(c2ccc([N+](=O)[O-])cc2)[C@@H](c2ccc(CO)cc2)N1CC12CC3CC(CC(C3)C1)C2`: the composite z-score is 1.54 in assay [1]; 2.39 in assay [5]; -0.0965 in [7]; 1.52 in assay [8]; 1.15 in [9]; -0.166 in assay [10]. For the same molecule, the z-score in [2] was 0.893 (inactive); in [3], 0.639 (inactive); in [4], 8.2 (active); in assay [6], 0.657 (inactive).
As for `O=C(CS)NCCCCCNC(=O)[C@@H]1C[C@@H]2C(=O)NCC(=O)N2[C@@H]1c1ccc(O)cc1`, the composite z-score in assay [1] is 1.08; in assay [5] it was 1.47; in assay [7], -0.124; in assay [8], 0.362; in assay [9] it was 0.179; in assay [10] it was -0.15. Also, the z-score is 0.118 (inactive) in assay [2], -0.771 (inactive) in [3], 0.494 (inactive) in assay [4] and 2.13 (inactive) in [6].
For the molecule `O=C1[C@H]2C=C(I)[C@H](C[C@@H]2OCCCCO)[C@@]12CO2`, the composite z-score in assay [1] was 0.9; in assay [5], 0.512; in assay [7] it was -0.0534; in assay [8], 0.573; in assay [9], 0.186; in assay [10], -0.165. Also, the z-score in assay [2] is -1.04 (inactive); in [3], -0.983 (inactive); in [4] it was 0.0593 (inactive); in [6] it was -1.09 (inactive).
With `O=C1C2C=CC(C(O)c3ccc4c(c3)OCO4)N(Nc3ccc([N+](=O)[O-])cc3)C2C(=O)N1c1ccccc1` (stereo not given), the composite z-score in assay [1] was 0.66; in assay [5] it was 1.97; in assay [7] it was -0.222; in assay [8], -0.0077; in assay [9] it was 0.777; in [10], 0.006. Also, the z-score in assay [2] is -0.664 (inactive); in assay [3], 0.484 (inactive); in [4], 1.36 (inactive); in [6], -0.245 (inactive).
`Cc1ccc(S[C@]2(C(=O)NCC(C)C)CC(=O)N(Cc3cc(C(F)(F)F)cc(C(F)(F)F)c3)[C@@H]2c2ccc(CO)cc2)cc1`: the composite z-score in assay [1] is 0.407; in assay [5], 0.472; in [7] it was 0.522; in [8] it was -0.671; in [9], -0.643; in assay [10], -0.073. Moreover, the z-score in assay [2] was -0.463 (inactive); in [3], -0.924 (inactive); in assay [4], -0.429 (inactive); in assay [6] it was -0.869 (inactive).
Turning to `C=CCOC(=O)[C@H]1[C@@H]2C(=O)O[C@@H](c3ccccc3)[C@@H](c3ccccc3)N2[C@@H](c2ccc(OCCOC(=O)[C@@H]3C[C@@H]4C(=O)N5CCC[C@H]5C(=O)N4[C@@H]3c3cccc(OCCO)c3)cc2)[C@]12C(=O)Nc1ccc(I)cc12`, the composite z-score in [1] is 1.56; in [5], 2.09; in assay [7] it was -0.117; in assay [8], 1.86; in assay [9], 1.08; in [10], 0.0032. For the same molecule, the z-score was 0.151 (inactive) in [2], 1.04 (inactive) in [3], 2.23 (inactive) in assay [4] and -0.443 (inactive) in [6].
Regarding `CC1CC/C=C\[C@H]2OC34C=CCN(c5ccc6ccccc6c5)C(=O)[C@H]3N(CCO)C(=O)[C@@H]4C2C(=O)O1` (stereo not given in full), the composite z-score in assay [1] is 0.229; in assay [5], 2.07; in assay [7], 0.314; in assay [8], -1.11; in [9], 0.521; in [10], -0.123. In addition, the z-score is -0.646 (inactive) in assay [2], -1.4 (inactive) in [3], -0.764 (inactive) in assay [4] and 0.764 (inactive) in [6].

(Values after PubChem BioAssay.)
